In the library only some 0.83% were active in any assay of this set; here they are far more common.
NR2F2 inh: NR2F2 transcriptional activity inhibitors, primary screen, cell-based, luciferase reporter, HEK293T, luminescence | COUP transcription factor 2 (Homo sapiens), P24468 | HEK293T NGFI-A luciferase reporter | inhibition, % at 8.6 µM | 370,000 tested, 0.7% active | AID 686940, 2013;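 active means inhibition above a per-plate cutoff, mean inhibition of test wells between control levels plus 3 SD, cut at about 38% in these data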;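 further: cells cotransfected with COUP-TFII expression vector driving the NGFI-A reporter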
SRC3 inh: SRC3 coactivator transcriptional activity inhibitors, primary screen, cell-based, luminescence; Nuclear receptor coactivator 3 (Homo sapiens), Q9Y6Q9; HEK293 GAL4-SRC3 luciferase reporter; inhibition, % at 3.6 µM; 360,000 tested, 0.17% active; AID 588352, 2011;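 active means inhibition above a per-campaign cutoff, the mean of all compounds plus 3 SD, cut at about 60% in these data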;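 further: higher means less SRC3-driven luciferase light from the GAL4 reporter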
LRH-1 inv ag: LRH-1 (NR5A2) inverse agonists, primary screen, cell-based, luminescence, HEK293T, StAR-luciferase reporter; Nuclear receptor subfamily 5 group A member 2 (Homo sapiens), O00482; LRH-1 transfected, 24 h; inhibition, % at 3.6 µM; 360,000 tested, 0.13% active;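 active means inhibition above the mean inhibition of all tested compounds plus 3 SD, cut at about 73% in these data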
NCOA2 inhibitor: inhibition of GAL4-SRC2 driven luciferase reporter, primary screen, SRC2 inhibitor project, cell-based, luminescence; Nuclear receptor coactivator 2 (Homo sapiens), Q15596; HEK293 GAL4-SRC2 luciferase reporter; 370,000 tested, 0.17% active; inhibition, % at 9 µM;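 active means inhibition above the mean inhibition of all tested compounds plus 3 SD, set per campaign, cut at about 52% in these data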
NCOA1 inh: SRC1 coactivator transcriptional activity inhibitors, primary screen, cell-based, luminescence; HEK293 GAL4-SRC1 luciferase reporter; inhibition, % at 3.6 µM; 360,000 tested, 0.12% active; Nuclear receptor coactivator 1 (Homo sapiens), Q15788;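 active means inhibition above the campaign mean plus 3 SD, with each screening campaign given its own cutoff, cut at about 60% in these data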
VP16 Luc counter: Gal4-VP16 luciferase reporter inhibitors, counter-screen for COUP-TFII antagonist project, cell-based, luminescence, HEK293 | 2,500 tested, 25% active | inhibition, % at 8.5 µM | shares compounds with NR2F2 inh; in the data active means inhibition above about 13%
COUP-TFII conf: NR2F2 transcriptional activity inhibitors, confirmation, cell-based, luciferase reporter, HEK293, triplicate | shares compounds with NR2F2 inh | HEK293 NGFI-A luciferase reporter, luminescence | inhibition, % at 8.5 µM | 2,500 tested, 45% active;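 active means mean inhibition over three repeats above a set limit taken from the earlier primary screen, cut at about 38% in these data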
Large screens that a line does not name were inactive (follow-up assays come after a bar, where shown).

COc1cc2cc(C(=O)Nc3ccc4c(c3)OCCO4)[nH]c2cc1OC	NR2F2 inh 48 | VP16 Luc counter inactive | COUP-TFII conf inactive
COc1cc(OC)cc(C(=O)NCCN2C(=O)C3C4C=CC(C4)C3C2=O)c1 (stereo unspecified)	none (no result: SRC3 inh, LRH-1 inv ag, NCOA1 inh)
CCCCNc1nc2c(c(=O)n(C)c(=O)n2C)n1CCC	none
COc1ccc(CNC(=O)Cc2nn(C)c(=O)c3ccccc23)cc1	NR2F2 inh 49 | VP16 Luc counter inactive | COUP-TFII conf inactive
Cc1ccc(C2CC(C(F)(F)F)n3nc(C(=O)NCc4c(C)nn(C)c4C)c(Cl)c3N2)cc1 (stereo unspecified)	NR2F2 inh 45 | VP16 Luc counter inactive | COUP-TFII conf inactive
O=c1c2[nH]c3ccccc3c2ncn1CCC1=CCCCC1	none
CN(c1ccc(OCC(=O)Nc2ccc(S(N)(=O)=O)cc2)cc1)S(=O)(=O)c1ccc(F)cc1	none
Cc1ccc(C(=S)N2CCN(Cc3ccccc3)CC2)cc1	none
CN(CCOc1ccc(Cl)cc1)C(=O)c1cccc(S(=O)(=O)N2CCN(Cc3ccccc3)CC2)c1	NR2F2 inh 66.8 | VP16 Luc counter 14.9 | COUP-TFII conf 57.7
C=CCN1[C@@H](CC(C)C)COc2cccc(N3CCSCC3)c2S1(=O)=O	none (no result: SRC3 inh, LRH-1 inv ag, NCOA1 inh)
C/C(=C\c1ccc(N)cc1)c1nc2ccccc2[nH]1	none
Clc1cccc(CNc2nnnn2-c2ccccc2)c1	NR2F2 inh 38.8 | VP16 Luc counter inactive | COUP-TFII conf inactive
O=C(OCc1cn(Cc2cccc(Cl)c2)nn1)N1CCOCC1	none (no result: SRC3 inh, LRH-1 inv ag, NCOA1 inh)
COc1ccc(N2CCN(CCNS(=O)(=O)c3ccc(F)cc3)CC2)cc1	none (no result: SRC3 inh, LRH-1 inv ag, NCOA1 inh)
Cc1noc(C)c1S(=O)(=O)N1CCCc2nc(-c3ccccc3)ccc21	none (no result: SRC3 inh, LRH-1 inv ag, NCOA1 inh)
CCN1/C(=C/c2ccc3cc(C)ccc3[n+]2C)Sc2ccc3sccc3c21	NR2F2 inh 38 | VP16 Luc counter inactive | COUP-TFII conf inactive
COc1ccc(-c2nsc3c(N4CCCCC4C)ncnc23)cc1 (stereo unspecified)	NR2F2 inh 97, SRC3 inh 89, LRH-1 inv ag 86, NCOA2 inhibitor 82, NCOA1 inh 89 | VP16 Luc counter 88 | COUP-TFII conf 104
Cc1cc(Cl)ccc1OCC(=O)Nc1ccncc1	NR2F2 inh 40.2 | VP16 Luc counter inactive | COUP-TFII conf inactive
CCOC(=O)[C@@]12CCC3=C1N(CCC3)C(=O)[C@H](CC(=O)NCC13CC4CC(CC(C4)C1)C3)C2	none (no result: SRC3 inh, LRH-1 inv ag, NCOA1 inh)
O=C(NC1CCCc2c1cnn2-c1ccccc1F)c1ccncc1 (stereo unspecified)	NR2F2 inh 63 | VP16 Luc counter 14 | COUP-TFII conf 49
COc1ccc(-c2cc(-c3nnc4sc(-c5cccs5)nn34)[nH]n2)cc1	none (no result: SRC3 inh, LRH-1 inv ag, NCOA1 inh)
Cc1cc(N2CCN(C(=O)Oc3ccc(C(F)(F)F)cc3)CC2)c2ccccc2n1	none (no result: SRC3 inh, LRH-1 inv ag, NCOA1 inh)
CC(=O)Nc1nc2ncccn2c1-c1ccccc1	none (no result: SRC3 inh, LRH-1 inv ag, NCOA1 inh)
Cc1ccc(Cn2cc(CN3[C@H](C)COc4cc(Br)ccc4S3(=O)=O)nn2)cc1	none (no result: SRC3 inh, LRH-1 inv ag, NCOA1 inh)
CCC(O)(c1ccc(NC(=O)OC(C)(C)C)cc1)c1cc(OC)cc(OC)c1 (stereo unspecified)	none (no result: SRC3 inh, LRH-1 inv ag, NCOA1 inh)
CCOC(=O)N1CCC(NC(=O)C2CCCN(Cc3nc(-c4cccc(Cl)c4)oc3C)C2)CC1 (stereo unspecified)	NR2F2 inh 48 | VP16 Luc counter inactive | COUP-TFII conf inactive
Cn1c(CN2CCCCC2)nc2cc(NC(=O)c3cccc(Br)c3)ccc21	NR2F2 inh 49 | VP16 Luc counter inactive | COUP-TFII conf inactive
CCn1c(Cl)c(C=O)s/c1=N\S(=O)(=O)c1ccccc1	NR2F2 inh 51.3 | VP16 Luc counter 47.6 | COUP-TFII conf inactive
CCCCCCCC/C=C\CCCCCCCC(=O)NCCc1ccc(O)c(O)c1	NR2F2 inh 59, SRC3 inh 62, LRH-1 inv ag 78 | VP16 Luc counter inactive | COUP-TFII conf inactive
CC(C)n1cc(/C=C/c2cc[n+](C)cc2)c2ccccc21	none
Cc1ccc(-c2nc(NC(=O)c3nn(C)cc3[N+](=O)[O-])sc2C)cc1	NCOA2 inhibitor 52
Cc1cc(Nc2ccc(Cl)c(C(F)(F)F)c2)cc(=O)n1-c1ccc(Cl)c(C(F)(F)F)c1	none (no result: SRC3 inh, LRH-1 inv ag, NCOA1 inh)
Cc1ccc(NCC(=O)Nc2cccc(F)c2)cc1S(=O)(=O)N1CCCCCC1	NR2F2 inh 46.3 | VP16 Luc counter inactive | COUP-TFII conf inactive
CN(Cc1ccccc1)C(=O)OCc1cn(Cc2ccc(F)cc2F)nn1	none (no result: SRC3 inh, LRH-1 inv ag, NCOA1 inh)
O=c1c(Cl)c(N2CCCCC2)cnn1-c1nc2ccccc2[nH]1	NR2F2 inh 56 | VP16 Luc counter inactive | COUP-TFII conf inactive
CCOc1ccc(-c2cc(CCCC(=O)Nc3cc(OC)ccc3OC)no2)cc1	NR2F2 inh 67, NCOA2 inhibitor 73 | VP16 Luc counter 38 | COUP-TFII conf inactive
COc1ccc(C(=O)OCCN2CCN(C3CN(Cc4cn(Cc5cccc(C)c5)nn4)S(=O)(=O)C3)CC2)cc1OC (stereo unspecified)	NR2F2 inh 47 (no result: SRC3 inh, LRH-1 inv ag, NCOA1 inh) | VP16 Luc counter inactive | COUP-TFII conf inactive
COC(=O)[C@]12C[C@H](CC(=O)N3CCOCC3)C(=O)N(Cc3cccc4ccccc34)C1=C[C@H](C(C)(C)C)O[C@@H]2C	none (no result: SRC3 inh, LRH-1 inv ag, NCOA1 inh)
CC(=O)CC1c2ccccc2C=C(c2ccsc2)N1c1ccc(-c2cccs2)cc1 (stereo unspecified)	NR2F2 inh 46 (no result: SRC3 inh, NCOA1 inh) | VP16 Luc counter inactive | COUP-TFII conf inactive
Cc1ccc(C(=O)Nc2ncc([N+](=O)[O-])s2)cc1	NR2F2 inh 63, NCOA2 inhibitor 62 | VP16 Luc counter inactive | COUP-TFII conf inactive
Cc1ccc(/C=C2\SC(=S)N(CCCC(=O)NNC(=O)c3ccccc3O)C2=O)cc1	NR2F2 inh 70, NCOA2 inhibitor 88 | VP16 Luc counter 23 | COUP-TFII conf 39
CN(CCO)c1ccc2c(c1)Oc1ccccc1CN(Cc1cn(Cc3ccccc3C(F)(F)F)nn1)S2(=O)=O	none (no result: SRC3 inh, LRH-1 inv ag, NCOA1 inh)
Cc1sc2ncnc(NCc3ccccc3)c2c1C	none

Screening data from PubChem.
